Over roughly 33,000 sequences, “E-score (-0.5 to 0.5)” has its median near -0.012; the highest 2% begin near 0.27. The sample as a whole holds a higher share of the highest values than the screen did.
target: T1, Vhr1 (UniProt P40522); assay: PBM E-score (8-mer binding enrichment) (E-score (-0.5 to 0.5)); higher = stronger / more preferred TF binding; conditions: protein concentration: 200 nM; construct: GST-full length
T1 sequence: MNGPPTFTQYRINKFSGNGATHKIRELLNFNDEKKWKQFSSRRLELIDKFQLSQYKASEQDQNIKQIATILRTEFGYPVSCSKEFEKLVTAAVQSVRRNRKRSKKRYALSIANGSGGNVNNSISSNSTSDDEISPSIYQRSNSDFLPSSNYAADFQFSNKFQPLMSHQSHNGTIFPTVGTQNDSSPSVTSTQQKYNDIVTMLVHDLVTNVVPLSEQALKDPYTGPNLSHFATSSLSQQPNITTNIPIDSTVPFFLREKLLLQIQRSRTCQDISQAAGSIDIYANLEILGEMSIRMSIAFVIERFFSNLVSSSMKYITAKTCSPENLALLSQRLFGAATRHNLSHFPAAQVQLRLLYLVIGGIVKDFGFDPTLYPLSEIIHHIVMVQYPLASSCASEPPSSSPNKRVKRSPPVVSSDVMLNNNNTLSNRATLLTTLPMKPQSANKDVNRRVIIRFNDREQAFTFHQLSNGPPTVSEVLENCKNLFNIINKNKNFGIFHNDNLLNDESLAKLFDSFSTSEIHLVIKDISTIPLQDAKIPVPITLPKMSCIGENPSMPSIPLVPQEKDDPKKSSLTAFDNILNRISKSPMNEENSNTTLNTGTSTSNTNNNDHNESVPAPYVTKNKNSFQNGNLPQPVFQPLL
Description: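 Universal 'all 10-mer' protein binding microarrays (Agilent AMADID 015681) probed with GST-tagged S. cerevisiae TFs (full-length or DBD) made by in vitro transcription/translation (PURExpress), about 100-200 nM. Bound TF was detected with fluorescent anti-GST. Each ungapped 8-mer (which stands for itself and its reverse complement) is scored by the PBM enrichment score (E-score), a modified Wilcoxon-Mann-Whitney statistic from -0.5 to +0.5, computed with the Universal PBM Analysis Suite. Scale: above 0.35 generally sequence-specific binding.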

Row | Sequence | PBM E-score
1 | CCTGACTA | 0.391
2 | CATGACAA | 0.0092
3 | CGTCATCC | 0.0455
4 | GAGGGCAC | -0.205
5 | CGAGCTCA | 0.144
6 | CCGGTAGC | -0.00183
7 | GTGGAGAA | -0.13
8 | AACGGTCC | -0.263
9 | TACGATGA | 0.11
10 | CGTCAACG | -0.0358
11 | CGTTTCAG | -0.0522
12 | CACCGCCA | 0.242
13 | TACGAAGA | -0.0938
14 | GACCCACA | 0.284
15 | CGTAGTCA | 0.372
16 | CATGATGA | 0.254
17 | AACCCACG | 0.0933
18 | AGACATAT | 0.16
19 | GCAAACTA | 0.0776
20 | GGTCACAC | 0.0719
21 | ATGATGAC | 0.303
22 | TAGATTCA | -0.0459

Row | Sequence | PBM E-score
23 | GTATAGAC | 0.145
24 | CTTGTAAA | -0.0609
25 | CCCGCTAG | -0.249
26 | CGTCCTAA | 0.0547
27 | AACCACCT | 0.0827
28 | AGACCTTA | 0.0612
29 | AGATATAT | 0.131
30 | TATTCAGA | 0.178
31 | AGTAGTTC | 0.108
32 | CTGGGTGC | 0.123
33 | CCCTACTC | -0.067
34 | CCTAAGCA | -0.108
35 | AGGATGAC | 0.112
36 | AATCACTC | 0.115
37 | GAGGCGGC | 0.0803
38 | GAGGAATC | 0.0804
39 | GCGGCCAC | 0.0847
40 | CCTCGCGC | -0.0292
41 | AGGGGTGA | -0.0936
42 | CAGTCAAA | -0.0678
43 | ACTCTTAA | -0.233
44 | GACTCACA | 0.44

Row | Sequence | PBM E-score
45 | GTAACCAA | 0.103
46 | ACATAGTC | 0.272
47 | GTCGCGAC | 0.379
48 | CAAGTAAG | -0.123
49 | ATCATGCG | 0.283
50 | GAGACTCA | 0.36
51 | ATGGAATC | 0.28
52 | GACACACA | 0.298
53 | GAGGTTAC | 0.0302
54 | CTCATATC | 0.203
55 | CAGTCGTA | 0.132
56 | AATCAACA | 0.303
57 | GGTGGGGA | 0.378
58 | AATCACCC | 0.38
59 | GACTCAGA | 0.308
60 | AAAGAATG | 0.0281
61 | CTGATCGA | 0.0718
62 | TAGAGTGA | -0.0169
63 | GCATCATA | 0.136
64 | GCGGGTCA | 0.308
65 | ATCATGAG | 0.235
66 | GCCCTCCA | -0.133

Row | Sequence | PBM E-score
67 | AGCAAATA | -0.0751
68 | ACTACAAC | 0.212
69 | CAGTCAGA | 0.224
70 | ATCACAGC | 0.182
71 | AAGTCATT | -0.0196
72 | TAGTCAAA | 0.117
73 | AGACTACT | 0.216
74 | AATCATAA | 0.131
75 | AATGTTGA | 0.043
76 | AGAAGCGA | -0.0198
77 | CACTCAAC | 0.0922
78 | AAGTCACC | 0.301
79 | AAGTCATC | 0.323
80 | AACGAGTC | 0.278
81 | GACGAGTA | 0.077
82 | ATGCTGGA | -0.001
83 | CCACTCAA | 0.133
84 | AGGAGTAA | 0.0927
85 | AAGAATAC | 0.0498
86 | GGAATCAA | 0.154
